LASV entry inh – qHTS for Inhibitors of binding or entry into cells for Lassa Virus; Lassa virus pseudotyped entry inhibition, cell-based qHTS; Potency, µM (titrated, usually from 49.2 µM), inactives show at the highest dose activity change, negative = inhibition, hits mostly inhibitors; actives 4.1% (n = 18,000); AID 720533, 2013
Marburg entry – qHTS for Inhibitors of binding or entry into cells for Marburg Virus; Marburg virus pseudotype entry/binding inhibition, cell-based; Potency, µM (highest dose often 49.2 µM), for the others: at the top dose activity change, negative = inhibition, actives largely listed as inhibitors; actives 6.5% (n = 18,000); AID 720532, 2013
* marks the source's active call; other numbers are inactive results; ? = inconclusive; / = not tested or not shown; ! = a repeat was not active; [ ] = remark or other dose. Compounds with a hit are over-represented: about 8.6% of the library has one in this group of screens. The call rests on the fitted dose curve; tested in HEK293 cells. On the % scale 0 is the no-effect control and ±100 the full control effect; potency means the concentration at half of the fitted maximal effect.

SMILES	LASV entry inh	Marburg entry
O=C(NCCCCc1ccccc1)c1cccc(NC(=O)c2ccccc2)c1	-16%	-14%
CCOc1ccc(-c2nc3ccc(-c4nc5ccc(N6CCN(C)CC6)cc5[nH]4)cc3[nH]2)cc1	?	10µM*
CC(=O)O[C@H]1C[C@H](O[C@H]2[C@@H](O)C[C@H](O[C@H]3[C@@H](O)C[C@H](OC4CC[C@@]5(C)C(CC[C@@H]6[C@@H]5CC[C@]5(C)[C@@H](C7=CC(=O)OC7)[C@@H](O)C[C@]65O)C4)O[C@@H]3C)O[C@@H]2C)O[C@H](C)[C@H]1O[C@@H]1O[C@H](CO)[C@@H](O)[C@H](O)[C@H]1O (stereo partly specified)	2.8µM*	?
CC(C)(C)NC[C@H](O)COc1ccccc1C1CCCC1	?	7.9µM*
COc1ccc(OC[C@H]2CN3[C@H](c4ccc(Br)cc4)[C@H](C)CC[C@H]3C(=O)O2)cc1	11%[8.59 µM]	-7%[8.59 µM]
CO[C@@H]1c2cc(F)ccc2C(=CCCOC(=O)CC=Cc2ccccc2)[C@H]1C	-5%[8.59 µM]	-24%[8.59 µM]
OC(c1ccc2c(c1)CN(Cc1cccc3nccnc13)CCO2)C1CCCCC1 (stereo unspecified)	-1%	-7%
CCCCCCC(=O)Cc1cc(OC)c(OC)cc1C=C(C(C)=O)C(=O)OC	17%[8.59 µM]	?
O=C(C=Cc1cccc([N+](=O)[O-])c1)c1ccccc1	/	-27%[8.59 µM]
Cc1nc(C)c(C(=O)NCc2nc(-c3cccc(NC(=O)c4ccccn4)c3)oc2C)s1	?	3%
CC(=O)C1CC[C@H]2C3CC[C@@H]4CC(O)CC[C@@]4(C)C3CC[C@]12C (stereo partly specified)	-11%	?
CCCCC/C=C\C/C=C\C/C=C\C/C=C\CCCC(=O)N(Cc1ccc(O)c(Cl)c1)Cc1ccc(O)c(Cl)c1	0.079µM*	?
Cc1cnc(-n2ncc(C(=O)N(C)CCc3ccccn3)c2-c2cccs2)nc1-c1ccc(F)cc1	-29%	-42%
COc1cc2c(cc1OC)[C@@H]1O[C@](c3ccsc3)(C2)Oc2c1c(=O)oc1ccc(F)cc21	11%[8.59 µM]	28%[8.59 µM]
C=CCN1c2ccccc2[C@]23CCC(=O)N(Cc4ccco4)C2=NC(C(=O)OC)=C(C(=O)OC)[C@H]13	-14%[8.59 µM]	-1%[8.59 µM]
CC(C)=CCc1c2c(c3occ(-c4ccc(O)cc4)c(=O)c3c1O)C=CC(C)(C)O2	?	22µM*
CC1=C[C@@H](C)OC2(C1)C(=O)N(Cc1ccc(Br)cc1)c1cccc(Br)c12 (stereo partly specified)	-2%[8.59 µM]	4%[8.59 µM]
O=C(O)CN(CC(=O)O)CC1=CC2C(=CC1=O)Oc1cc(O)c(CN(CC(=O)O)CC(=O)O)cc1C21OC(=O)c2ccccc21 (stereo unspecified)	9%	-12%
CN(C)c1cccc(CN2CCN(c3ccccc3)CC2)c1	-29%	-22%
CC(C)[C@@H](OCc1ccccc1)[C@H](C)C=NOC[C@@H](O)[C@H]1O[C@@H]2OC(C)(C)O[C@H]2[C@@H]1O	0%[8.59 µM]	-5%[8.59 µM]
N#Cc1cccc(OCc2cn(CC(=O)c3ccc(O)cc3)nn2)c1	-15%	1%
Oc1[nH]c2ccccc2c1C=Nc1ccc(-n2cncn2)cc1	-75%	-32%
N#Cc1cccc(-c2nc(N3CCNCC3)c3ccccc3n2)c1	-1%	16µM*
CNCCC(Oc1ccccc1OC)c1ccccc1 (stereo unspecified)	0%	?
CC(=O)OC1CC(OC2C(O)CC(OC3C(O)CC(OC4CCC5(C)C(CCC6C5CC(O)C5(C)C(C7=CC(=O)OC7)CCC65O)C4)OC3C)OC2C)OC(C)C1OC1OC(CO)C(O)C(O)C1O (stereo unspecified)	0.32µM*	0.28µM*
SMILES	LASV entry inh	Marburg entry
O=S1(=O)CC(N2CCN(CCO)CC2)CN1CCc1ccccc1 (stereo unspecified)	-11%	24%
CN1C(=O)c2ccccc2C1=O	-1%[107 µM]	19%[107 µM]
COC1C(O)C(C)O[C@H](OC2CC[C@@]3(C=O)C4CC[C@]5(C)C(C6=CC(=O)OC6)CC[C@@]5(O)C4CC[C@@H]3C2)C1O (stereo partly specified)	0.1µM*	?
C=C[C@@H](C)[C@@H](OP1(=O)O[C@@H](C=C)C[C@H](C=C)O1)[C@H](C)CO[Si](C)(C)C(C)(C)C (stereo partly specified)	5%	?
COC(=O)N[C@@H](c1cccc(F)c1)[C@]1(C(=O)OC)CCCC1=O	4%[8.59 µM]	3%[8.59 µM]
COc1cc2c3cc1Oc1c(OC)c(OC)cc4c1[C@@H](Cc1ccc(O)c(c1)Oc1ccc(cc1)C[C@@H]3N(C)CC2)N(C)CC4	11µM*	2.8µM*
COc1cc2c3cc1Oc1c(OC)c(OC)cc4c1C(Cc1cccc(c1)Oc1ccc(c(O)c1)CC3N(C)CC2)N(C)CC4 (stereo unspecified)	-4%	-5%
COc1ccccc1C1CN(Cc2c(C)nc3sccn23)Cc2ccccc2O1 (stereo unspecified)	-12%	-10%
C[C@@H]1CC[C@H]2C(=O)N(Cc3ccc(Cl)cc3)C[C@@H](O)CN2[C@H]1c1cccc(Br)c1	-9%[8.59 µM]	43%[8.59 µM]
COC(=O)C1=C(C)NC(C)=C(C(=O)OCCNCc2ccccc2)C1c1cccc([N+](=O)[O-])c1 (stereo unspecified)	?	11µM*
CC(=O)Nc1ccc(-c2nc3ccc(Cl)cc3[nH]2)cc1	-5%	71%
COc1cc2c3cc1Oc1c(OC)c(OC)cc4c1[C@@H](Cc1ccc(OC(=O)c5ccc([N+](=O)[O-])cc5)c(c1)Oc1ccc(cc1)C[C@@H]3N(C)CC2)N(C)CC4	?	0.63µM*
Cc1nnc2n1-c1sc(CCc3ccc(CC(C)C)cc3)cc1C(c1ccccc1Cl)=NC2C (stereo unspecified)	7.9µM*	14µM*
C=C(C[C@]1(C(=O)OC)C[C@]2(CC=C(C)C)C(=O)C(C(=O)CC(C)C)=C(O)[C@@](CC=C(C)C)(C1)C2=O)C(=O)OC	/	4%[8.59 µM]
CN(C)CCC1(c2ccc(Cl)cc2)Cc2ccccc2C(=O)O1 (stereo unspecified)	-15%	35µM*
CC/C(=C(/CC)c1ccc(O)cc1)c1ccc(O)cc1	3.5µM*	?
COc1cccc(CO[C@H]2C=C[C@@H](c3ccccc3)O[C@H]2COC(C)=O)c1	0%[8.59 µM]	8%[8.59 µM]
Cc1cc(C)cc(C(=O)OC2C[C@H]3CC[C@@H](C2)N3C)c1 (stereo partly specified)	?	11µM*
Cc1cc(O)c2c(c1)C(=O)c1cccc(O)c1C2=O	1%	5%
Cc1ccccc1OCC(O)CNCCOc1ccc(C(N)=O)cc1 (stereo unspecified)	-1%	-4%
CCCC[C@@H]1CN2[C@@H](CC[C@H](C)[C@@H]2c2ccc(Br)cc2)C(=O)O1	5%[8.59 µM]	5%[8.59 µM]
COC(=O)[C@H]1[C@H]2C[C@@H]3c4[nH]c5cc(OC)ccc5c4CCN3C[C@H]2C[C@@H](OC(=O)/C=C/c2cc(OC)c(OC)c(OC)c2)[C@@H]1OC	-28%[17.8 µM]	10µM*
CC(=CCO)CCO	14%[8.59 µM]	2%[8.59 µM]
CC(C)C[C@H]1COc2cc(NC3CC3)ccc2S(=O)(=O)N1	-10%	13%
Nc1ccn([C@@H]2O[C@H](CO)[C@@H](O)[C@H]2O)c(=O)n1	-6%	8%
COC1=C[C@H](C(=O)N2CCCC2)[C@H](C)[C@@H](c2ccccc2)CC1=O	-11%[8.59 µM]	2%[8.59 µM]
C[C@H]1[C@H]2Cc3ccc(O)cc3[C@]1(C)CCN2CCc1ccccc1	32µM*	18µM*
O[C@H]1C[C@H](c2ccccc2)N(Cc2cccs2)C[C@H]1n1cc(-c2ccc(F)cc2)nn1	-6%	?

From PubChem BioAssay
